Among the data in ChEMBL document CHEMBL5606458, “ASAP - ZIKV NS2B-NS3 protease fluorescence single point” (2024) are inhibition values, retold here.

This experiment addresses Nonstructural protein 3 (Zika virus) (UniProt A0A024AXB9).

Among all 2,700 compounds or so, about 160 (5.9%) showed an effect of 50% or more. For the sample, strong results were picked, then their nearest neighbours and some compounds at random.

Sequence of Nonstructural protein 3 (Zika virus) (A0A024AXB9 as listed by the source): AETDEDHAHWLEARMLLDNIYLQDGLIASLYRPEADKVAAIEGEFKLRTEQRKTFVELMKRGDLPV

In general, inhibition refers to the relative decrease from the control value, in per cent. Regarding `O=C(c1cc(Cl)ccc1NS(=O)(=O)c1ccc(Oc2ccccc2Cl)cc1)N1CCCC1`, the inhibition (PRVABC59, Concentration 49.5 uM, Number of replicates 2.0, Standard deviation 2.8745469037851152 %) was 9.57%; the inhibition (PRVABC59, Concentration 99.01 uM, Number of replicates 2.0, Standard deviation 3.402955430557717 %) worked out at 14.4%; the inhibition (PRVABC59, Concentration 198.0 uM, Number of replicates 2.0, Standard deviation 3.9207965622968795 %) was 20%.
With `O=C(c1cc(Cl)ccc1NS(=O)(=O)c1ccc(Oc2ccccc2Cl)cc1)N1CCC[C@@H]1CO`, the inhibition was 6.57% (PRVABC59, Concentration 49.5 uM, Number of replicates 2.0, Standard deviation 0.644882859919004 %); 37.2% (PRVABC59, Concentration 99.01 uM, Number of replicates 2.0, Standard deviation 0.07876403049715877 %); 69.4% (PRVABC59, Concentration 198.0 uM, Number of replicates 2.0, Standard deviation 0.031176529605690447 %).
For the compound `C[C@@H](NC(=O)c1cc(Cl)ccc1NS(=O)(=O)c1ccc(Oc2ccccc2Cl)cc1)[C@H]1CCCO1`, the inhibition was 30.9% (PRVABC59, Concentration 49.5 uM, Number of replicates 2.0, Standard deviation 0.31998022259385983 %); 35.1% (PRVABC59, Concentration 99.01 uM, Number of replicates 2.0, Standard deviation 0.2133183501303701 %); 23.8% (PRVABC59, Concentration 198.0 uM, Number of replicates 2.0, Standard deviation 0.1263515313886271 %).
As to `O=C(c1cc(Cl)ccc1NS(=O)(=O)c1ccc(Oc2ccccc2Cl)cc1)N1CCC[C@H](O)C1`, the inhibition (PRVABC59, Concentration 49.5 uM, Number of replicates 2.0, Standard deviation 2.1414055085112063 %) is 8.55%; the inhibition (PRVABC59, Concentration 99.01 uM, Number of replicates 2.0, Standard deviation 0.8713297847731235 %) turned out to be 39.7%; the inhibition (PRVABC59, Concentration 198.0 uM, Number of replicates 2.0, Standard deviation 0.024611062132057417 %) came out at 79.8%.
On to `C[C@H]1COCCN1C(=O)c1cc(Cl)ccc1NS(=O)(=O)c1ccc(Oc2ccccc2Cl)cc1`, for which the inhibition (PRVABC59, Concentration 49.5 uM, Number of replicates 2.0, Standard deviation 0.03588483834653944 %) stood at 17%; the inhibition (PRVABC59, Concentration 99.01 uM, Number of replicates 2.0, Standard deviation 0.6631068200403265 %) worked out at 40.8%; the inhibition (PRVABC59, Concentration 198.0 uM, Number of replicates 2.0, Standard deviation 0.09361590556282165 %) was determined as 58.7%.
On to `O=C(c1cc(Cl)ccc1NS(=O)(=O)c1ccc(Oc2ccccc2Cl)cc1)N1CC[C@H](CO)C1`, for which the inhibition came to 4.61% (PRVABC59, Concentration 49.5 uM, Number of replicates 2.0, Standard deviation 0.6366783858004793 %); 11.5% (PRVABC59, Concentration 99.01 uM, Number of replicates 2.0, Standard deviation 1.3685297503351668 %); 72.9% (PRVABC59, Concentration 198.0 uM, Number of replicates 2.0, Standard deviation 0.3954655654516591 %).
As to `CC[C@H]1CCN(C(=O)c2cc(Cl)ccc2NS(=O)(=O)c2ccc(Oc3ccccc3Cl)cc2)C1`, the inhibition (PRVABC59, Concentration 49.5 uM, Number of replicates 2.0, Standard deviation 0.8056939918249262 %) was 9.4%; the inhibition (PRVABC59, Concentration 99.01 uM, Number of replicates 2.0, Standard deviation 0.9468131045821944 %) amounted to 15.3%; the inhibition (PRVABC59, Concentration 198.0 uM, Number of replicates 2.0, Standard deviation 0.6022197968075486 %) amounted to 23.5%.
Consider `Cc1cnccc1NC(=O)c1cccn(CC2CCNCC2)c1=O`, for which the inhibition stood at 0.531% (PRVABC59, Concentration 49.5 uM, Number of replicates 2.0, Standard deviation 3.2606712103202136 %); 3.91% (PRVABC59, Concentration 99.01 uM, Number of replicates 2.0, Standard deviation 2.3019517896210857 %); 7.25% (PRVABC59, Concentration 198.0 uM, Number of replicates 2.0, Standard deviation 2.0430462280295743 %).
For the compound `c1ccc2c([C@H]3CCN(CC[C@H]4CCCOC4)C3)c[nH]c2c1`, the inhibition is 5.96% (PRVABC59, Concentration 49.5 uM, Number of replicates 2.0, Standard deviation 1.010318627219257 %); 9.61% (PRVABC59, Concentration 99.01 uM, Number of replicates 2.0, Standard deviation 2.5976606536818863 %); 20.4% (PRVABC59, Concentration 198.0 uM, Number of replicates 2.0, Standard deviation 2.1960692966802595 %).
Consider `CCn1ccnc(N2CC[C@H](c3ccn[nH]3)C2)c1=O`, for which the inhibition is, setting by setting: (PRVABC59, Concentration 49.5 uM, Number of replicates 2.0, Standard deviation 1.2586397664505307 %) 6.21%; (PRVABC59, Concentration 99.01 uM, Number of replicates 2.0, Standard deviation 2.3660377586558408 %) 15.1%; (PRVABC59, Concentration 198.0 uM, Number of replicates 2.0, Standard deviation 2.03279173119948 %) 28.1%.
Regarding `NCc1cccc(NC(=O)Cc2ccc(OCc3ccccc3)cc2)c1`, the inhibition (PRVABC59, Concentration 49.5 uM, Number of replicates 2.0, Standard deviation 0.6755896628980406 %) is -0.82%; the inhibition (PRVABC59, Concentration 99.01 uM, Number of replicates 2.0, Standard deviation 0.4165875428765907 %) amounted to 8.98%; the inhibition (PRVABC59, Concentration 198.0 uM, Number of replicates 2.0, Standard deviation 2.4964043674210097 %) is 40.9%.
As for `NCc1cccc(NC(=O)[C@@H](NC(=O)OCc2ccccc2)c2ccc(F)c(F)c2)c1`, the inhibition is -2.45% (PRVABC59, Concentration 49.5 uM, Number of replicates 2.0, Standard deviation 0.33969955290034887 %); 6.3% (PRVABC59, Concentration 99.01 uM, Number of replicates 2.0, Standard deviation 0.8168349211729018 %); 43.9% (PRVABC59, Concentration 198.0 uM, Number of replicates 2.0, Standard deviation 1.2939689407463024 %).
Take `C[C@@H](C(=O)Nc1cccc(CN)c1)c1ccc(OCc2ccccc2)cc1`: the inhibition is -0.009% (PRVABC59, Concentration 49.5 uM, Number of replicates 2.0, Standard deviation 0.17467234529733644 %); 21.6% (PRVABC59, Concentration 99.01 uM, Number of replicates 2.0, Standard deviation 10.257482850017862 %); 62.2% (PRVABC59, Concentration 198.0 uM, Number of replicates 2.0, Standard deviation 0.22285904793408415 %).
For `NCc1cccc(NC(=O)c2ccc(OCc3ccccc3)cc2)c1`, the inhibition is, setting by setting: (PRVABC59, Concentration 49.5 uM, Number of replicates 2.0, Standard deviation 1.3665778981704908 %) 1.2%; (PRVABC59, Concentration 99.01 uM, Number of replicates 2.0, Standard deviation 3.6407499729049095 %) 22.5%; (PRVABC59, Concentration 198.0 uM, Number of replicates 2.0, Standard deviation 29.263434924261905 %) 26.6%.
With `NCc1cccc(CNC(=O)[C@@H](NC(=O)OCc2ccccc2)c2ccc(OCc3ccccc3)cc2)c1`, the inhibition (PRVABC59, Concentration 49.5 uM, Number of replicates 2.0, Standard deviation 0.160775728553173 %) was determined as 99.2%; the inhibition (PRVABC59, Concentration 99.01 uM, Number of replicates 2.0, Standard deviation 0.12446874737194843 %) stood at 99%; the inhibition (PRVABC59, Concentration 198.0 uM, Number of replicates 2.0, Standard deviation 0.3293253590204834 %) stood at 98.1%.
Take `CCCCCC(=O)N[C@H](C(=O)NCc1ccc(NC(=N)N)cc1)c1ccc(OCc2ccccc2)cc1`: the inhibition (PRVABC59, Concentration 49.5 uM, Number of replicates 2.0, Standard deviation 4.889627391275408 %) was found to be 4.26%; the inhibition (PRVABC59, Concentration 99.01 uM, Number of replicates 2.0, Standard deviation 2.962062980256652 %) turned out to be 19.3%; the inhibition (PRVABC59, Concentration 198.0 uM, Number of replicates 2.0, Standard deviation 2.9458988209157537 %) stood at 67.5%.
As to `NCc1cccc(NC(=O)[C@@H](NC(=O)OCc2ccccc2)c2ccc(Br)cc2)c1`, the inhibition reads like this: (PRVABC59, Concentration 49.5 uM, Number of replicates 2.0, Standard deviation 0.867338983981324 %) 10%; (PRVABC59, Concentration 99.01 uM, Number of replicates 2.0, Standard deviation 0.4728161592371566 %) 98.2%; (PRVABC59, Concentration 198.0 uM, Number of replicates 2.0, Standard deviation 0.18671930544775084 %) 97.9%.
In the case of `NCc1cccc(NC(=O)[C@@H](NC(=O)OCc2ccccc2)c2ccc(F)cc2)c1`, the inhibition runs as follows: (PRVABC59, Concentration 49.5 uM, Number of replicates 2.0, Standard deviation 0.5315909510099626 %) 1.43%; (PRVABC59, Concentration 99.01 uM, Number of replicates 2.0, Standard deviation 0.7442277023062145 %) 8.36%; (PRVABC59, Concentration 198.0 uM, Number of replicates 2.0, Standard deviation 0.5134389777058966 %) 25.7%.
